Measured values published in paper PMC13541613, “GHT-SELEX demonstrates unexpectedly high intrinsic sequence specificity and complex DNA binding of many human transcription factors”.

Assays:
Assay in all cases: HT-SELEX; 20 mM HEPES pH 7, 140 mM KCl, 5 mM NaCl, 1 mM K2HPO4, 2 mM MgSO4, 100 uM EGTA, ZnSO4, 0.1% Tween20; room temperature, 1 h; high values mean tight binding
Settings in all cases: protein: ivt; tags: eGFP (N-terminal); dsDNA, one strand shown
[1] = target: ZNF721 full-length (Homo sapiens, UniProt Q8TF20-2 1-923)
Outline: (§1)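 In HEPES/KCl low-stringency buffer with Tween20, a bead-immobilised tagged transcription factor (full-length or DNA-binding-domain fragment, from HEK293 lysate or cell-free extract) was incubated with a randomized 40-base DNA library for 1 h at room temperature. DNA retained after washing was heat-eluted, amplified by PCR over successive cycles and Illumina-sequenced, giving ~3 million 60 bp reads per sample. The reported binding signal, a relative k-mer count in those selected reads, rises with tighter binding.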

[2] = target: ZNF721 DBD1 (Homo sapiens, UniProt Q8TF20-2 29-461)
Outline: as §1

[3] = target: ZNF721 DBD2 (Homo sapiens, UniProt Q8TF20-2 395-923)
Outline: as §1

ZNF721 DBD1, sequence (Q8TF20 17-449): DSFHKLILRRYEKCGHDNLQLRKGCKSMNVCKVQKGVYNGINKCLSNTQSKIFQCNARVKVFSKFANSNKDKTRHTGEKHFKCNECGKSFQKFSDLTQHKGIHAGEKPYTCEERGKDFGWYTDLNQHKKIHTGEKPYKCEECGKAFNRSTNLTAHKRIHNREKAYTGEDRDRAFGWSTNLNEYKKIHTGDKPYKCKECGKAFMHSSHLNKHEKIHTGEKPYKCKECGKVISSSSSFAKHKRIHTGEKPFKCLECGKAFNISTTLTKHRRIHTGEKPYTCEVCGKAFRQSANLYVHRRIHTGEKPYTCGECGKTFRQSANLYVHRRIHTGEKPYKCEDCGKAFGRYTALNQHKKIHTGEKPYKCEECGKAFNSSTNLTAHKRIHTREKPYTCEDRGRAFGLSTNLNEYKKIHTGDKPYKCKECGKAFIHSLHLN
ZNF721 full-length, sequence (Q8TF20 other isoform, or with tags, fused parts or gaps): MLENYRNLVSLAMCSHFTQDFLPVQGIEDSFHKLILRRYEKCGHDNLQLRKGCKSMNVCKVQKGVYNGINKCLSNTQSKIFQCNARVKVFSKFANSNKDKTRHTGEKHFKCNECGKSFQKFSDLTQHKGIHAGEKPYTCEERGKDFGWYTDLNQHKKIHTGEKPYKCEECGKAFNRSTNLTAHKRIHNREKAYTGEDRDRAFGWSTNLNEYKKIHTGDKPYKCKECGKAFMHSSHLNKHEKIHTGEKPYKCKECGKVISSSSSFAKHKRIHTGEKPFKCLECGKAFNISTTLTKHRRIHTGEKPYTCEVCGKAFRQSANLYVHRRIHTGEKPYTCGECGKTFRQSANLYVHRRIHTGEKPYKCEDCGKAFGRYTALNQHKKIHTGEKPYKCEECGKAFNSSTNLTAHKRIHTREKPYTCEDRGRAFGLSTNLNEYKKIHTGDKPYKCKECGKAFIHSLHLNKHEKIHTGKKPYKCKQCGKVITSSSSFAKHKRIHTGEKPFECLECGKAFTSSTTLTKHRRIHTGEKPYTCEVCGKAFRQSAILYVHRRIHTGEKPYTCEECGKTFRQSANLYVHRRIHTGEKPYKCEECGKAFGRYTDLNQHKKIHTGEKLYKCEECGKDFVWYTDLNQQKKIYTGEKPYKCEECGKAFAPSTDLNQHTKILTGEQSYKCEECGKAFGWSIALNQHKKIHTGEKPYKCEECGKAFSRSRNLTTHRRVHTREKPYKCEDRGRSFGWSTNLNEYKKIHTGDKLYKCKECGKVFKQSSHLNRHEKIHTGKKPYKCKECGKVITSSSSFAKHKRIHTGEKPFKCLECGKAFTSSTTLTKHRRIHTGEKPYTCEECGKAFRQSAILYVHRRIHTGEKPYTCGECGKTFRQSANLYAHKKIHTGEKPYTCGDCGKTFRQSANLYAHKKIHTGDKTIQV
ZNF721 DBD2, sequence (Q8TF20 383-911): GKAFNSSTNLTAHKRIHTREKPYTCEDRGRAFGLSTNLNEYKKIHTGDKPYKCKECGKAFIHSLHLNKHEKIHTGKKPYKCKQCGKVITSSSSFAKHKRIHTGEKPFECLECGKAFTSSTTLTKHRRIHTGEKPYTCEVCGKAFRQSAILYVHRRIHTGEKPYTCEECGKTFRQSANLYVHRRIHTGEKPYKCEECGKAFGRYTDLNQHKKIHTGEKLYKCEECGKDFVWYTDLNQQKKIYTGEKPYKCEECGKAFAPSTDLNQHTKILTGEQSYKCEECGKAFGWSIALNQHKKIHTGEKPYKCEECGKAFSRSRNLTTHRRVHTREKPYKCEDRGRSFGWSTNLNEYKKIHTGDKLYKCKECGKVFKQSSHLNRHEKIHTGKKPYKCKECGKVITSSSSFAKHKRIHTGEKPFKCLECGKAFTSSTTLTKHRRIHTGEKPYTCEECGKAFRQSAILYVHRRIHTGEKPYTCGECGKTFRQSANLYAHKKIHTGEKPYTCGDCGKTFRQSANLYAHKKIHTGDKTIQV

Row | Sequence | binding signal [1] [relative 10-mer count] | binding signal [2] [relative 10-mer count] | binding signal [3] [relative 10-mer count]
1 | CCCCCCGCCC | 0.28 | 0.0116 | 0.00336
2 | CCCTACCACC | 0.104 | 0.00578 | 0.0144
3 | CTCCACCCCC | 0.178 | 0.00812 | 0.00467
4 | GGTGGGTGGA | 0.13 | 0.00615 | 0.00611
5 | CCCGCGCCCC | 0.146 | 0.00505 | 0.0018
6 | CCACCCCCCC | 0.32 | 0.0122 | 0.00336
7 | AGCATACCCA | 0.391 | 0.0246 | 0.366
8 | CCCCCCCCAA | 0.109 | 0.00316 | 0.00288
9 | CCCCCACCCG | 0.174 | 0.00587 | 0.00384
10 | CAAAAAAACA | 0.365 | 0.00349 | 0.263
11 | CCCCTCCCCC | 0.337 | 0.0145 | 0.00443
12 | AAAAAAAGCT | 0.472 | 0.169 | 0.00923
13 | CCGCCCCCCC | 0.197 | 0.00775 | 0.00192
14 | CCGCCCCCGC | 0.127 | 0.00491 | 0.0018
15 | CCCACACCAC | 0.137 | 0.00541 | 0.00503
16 | CACCCCACCC | 0.31 | 0.012 | 0.0036
17 | AGTGTATCCA | 0.248 | 0.11 | 0.197
18 | CCACCCCTCC | 0.209 | 0.0108 | 0.00491
19 | CCCAAAAAAA | 0.149 | 0.0067 | 0.0681
20 | ACCTCCCCCC | 0.151 | 0.00578 | 0.00216

Row | Sequence | binding signal [1] [relative 10-mer count] | binding signal [2] [relative 10-mer count] | binding signal [3] [relative 10-mer count]
21 | AGGCAACACT | 0.174 | 0.00697 | 0.391
22 | AAAGCTGCAC | 0.11 | 0.0548 | 0.0024
23 | CCTTCCCCCC | 0.104 | 0.00472 | 0.00264
24 | ACCCCCACCG | 0.102 | 0.00367 | 0.00336
25 | CCACCCCACA | 0.163 | 0.00564 | 0.00791
26 | CCCGCCCACC | 0.259 | 0.0105 | 0.0024
27 | CCCACCACCG | 0.12 | 0.00514 | 0.00503
28 | AAAGAAGCGT | 0.12 | 0.0739 | 0.00348
29 | GTGGGTGGGA | 0.137 | 0.00729 | 0.00563
30 | CAGCGTATCC | 0.324 | 0.00174 | 0.648
31 | CCACCACCCC | 0.455 | 0.0194 | 0.00419
32 | CGCCACCACC | 0.108 | 0.00468 | 0.00384
33 | AGGGTGGGTG | 0.158 | 0.0094 | 0.00515
34 | CTGCTTTTTC | 0.202 | 0.00491 | 0.196
35 | CCCACCCCTA | 0.119 | 0.00431 | 0.00324
36 | AACAAAAAAA | 0.116 | 0.0078 | 0.069
37 | CAGCGTACCC | 0.239 | 0.00229 | 0.41
38 | CCCCCCGCCA | 0.113 | 0.00445 | 0.00372
39 | CCACCCCCCG | 0.179 | 0.00628 | 0.0024
40 | CCCTACCCCA | 0.11 | 0.00491 | 0.00395

Row | Sequence | binding signal [1] [relative 10-mer count] | binding signal [2] [relative 10-mer count] | binding signal [3] [relative 10-mer count]
41 | CCCTCCACCC | 0.321 | 0.0139 | 0.00731
42 | ACAAAAAAAA | 0.179 | 0.0167 | 0.0899
43 | CAGGGTGGGG | 0.111 | 0.00399 | 0.00384
44 | CCCAAACCCC | 0.109 | 0.00298 | 0.00168
45 | CCGCCCCTCC | 0.151 | 0.00624 | 0.00312
46 | AAAGGCATAC | 0.129 | 0.00142 | 0.123
47 | CCAACCCACC | 0.171 | 0.00642 | 0.00395
48 | CCCCAGCCCC | 0.202 | 0.0083 | 0.0018
49 | CCCCACCGCC | 0.28 | 0.0114 | 0.00635
50 | CTCCCGCCCC | 0.136 | 0.00596 | 0.00192
51 | CCCCTCCACC | 0.274 | 0.0117 | 0.00851
52 | CCCCGCCCTC | 0.146 | 0.00601 | 0.00216
53 | CCATCCCACC | 0.138 | 0.00697 | 0.00575
54 | GCCCCAACCC | 0.105 | 0.00376 | 0.00168
55 | GCACCACCCC | 0.103 | 0.00358 | 0.00815
56 | CCACCCCCCA | 0.272 | 0.0103 | 0.00443
57 | CAGCCCACCC | 0.151 | 0.00431 | 0.0841
58 | GCACCCACCC | 0.107 | 0.00523 | 0.00479
59 | AGCAGCATAC | 0.146 | 0.00179 | 0.164
60 | ACCCTCCCCC | 0.176 | 0.00766 | 0.00575
